DENV2 CPE rescue: inhibitors of DENV2 cytopathic effect, primary screen, cell-based, plate reader, single concentration; DENV2-infected cells, cytopathic effect rescue; CPE inhibition, % at 9.99 µM; hit rate 1.7% among 350,000; in the data active = CPE inhibition above about 20%, passing the limit was not always enough; inconclusive = no clear call, values can overlap the other calls; tested in BHK-21 cells;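 note: 0% = median of neutral control wells and 100% = median of positive control wells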
FGF22 binding-1: binders of human FGF22 protein, primary screen, FGF22 synaptogenesis inhibitor project, biophysical, thermal shift, single point | Fibroblast growth factor 22 (Homo sapiens), Q9HCT0 | recombinant FGF22 thermal shift, SYPRO orange fluorescence; percent of sucrose octasulfate shift, DMSO zero | activity (Tm shift, normalised), % at 9.99 µM | hit rate 1.5% among 340,000;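 active = mean Tm shift, scaled 0 neutral to 100 positive control, at about 1.3% or above, every replicate too, limit read from the data; inconclusive = no clear call, values can overlap the other calls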
RAD52 inh: RAD52 DNA annealing inhibitors, primary screen, biochemical, FRET, single point, set 2; inhibition, % at 18.7 µM; recombinant RAD52 DNA annealing, FRET fluorescence; AID 651710, 2012; hit rate 0.46% among 360,000;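 active = every replicate showing at least 50% inhibition; inconclusive = mean inhibition at least 50% but not in every replicate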
AF4-AF9 inh: inhibitors of AF4 peptide binding to AF9, primary screen, biochemical, AlphaScreen, biotin-AF4 peptide, FLAG-AF9, single point; Protein AF-9 (Homo sapiens), P42568; inhibition, % at 10 µM; hit rate 0.47% among 350,000;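 active = every replicate reaching a set inhibition limit, whatever the replicate mean, cut at about 25% in these data; inconclusive = mean inhibition reaches that limit but some replicates miss it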;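 note: 0% = plate neutral control median and 100% = total signal loss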
ERAP1 HTS inh: human ERAP1 aminopeptidase inhibitors, primary screen, biochemical, single point, plate reader | Endoplasmic reticulum aminopeptidase 1 (Homo sapiens), Q9NZ08 | recombinant ERAP1, Leu-AMC fluorescence, 60 min | inhibition, % at 10.7 µM | hit rate 0.15% among 340,000 | AID 652197, 2013;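 active = mean replicate inhibition of at least 30%, or all replicates individually reaching that 30% level; inactive = mean below 30% and not every replicate reaching it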;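 note: 0% = neutral control wells and 100% = L-leucinethiol positive control wells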
Target sequence (Q9NZ08 whole entry, looked up): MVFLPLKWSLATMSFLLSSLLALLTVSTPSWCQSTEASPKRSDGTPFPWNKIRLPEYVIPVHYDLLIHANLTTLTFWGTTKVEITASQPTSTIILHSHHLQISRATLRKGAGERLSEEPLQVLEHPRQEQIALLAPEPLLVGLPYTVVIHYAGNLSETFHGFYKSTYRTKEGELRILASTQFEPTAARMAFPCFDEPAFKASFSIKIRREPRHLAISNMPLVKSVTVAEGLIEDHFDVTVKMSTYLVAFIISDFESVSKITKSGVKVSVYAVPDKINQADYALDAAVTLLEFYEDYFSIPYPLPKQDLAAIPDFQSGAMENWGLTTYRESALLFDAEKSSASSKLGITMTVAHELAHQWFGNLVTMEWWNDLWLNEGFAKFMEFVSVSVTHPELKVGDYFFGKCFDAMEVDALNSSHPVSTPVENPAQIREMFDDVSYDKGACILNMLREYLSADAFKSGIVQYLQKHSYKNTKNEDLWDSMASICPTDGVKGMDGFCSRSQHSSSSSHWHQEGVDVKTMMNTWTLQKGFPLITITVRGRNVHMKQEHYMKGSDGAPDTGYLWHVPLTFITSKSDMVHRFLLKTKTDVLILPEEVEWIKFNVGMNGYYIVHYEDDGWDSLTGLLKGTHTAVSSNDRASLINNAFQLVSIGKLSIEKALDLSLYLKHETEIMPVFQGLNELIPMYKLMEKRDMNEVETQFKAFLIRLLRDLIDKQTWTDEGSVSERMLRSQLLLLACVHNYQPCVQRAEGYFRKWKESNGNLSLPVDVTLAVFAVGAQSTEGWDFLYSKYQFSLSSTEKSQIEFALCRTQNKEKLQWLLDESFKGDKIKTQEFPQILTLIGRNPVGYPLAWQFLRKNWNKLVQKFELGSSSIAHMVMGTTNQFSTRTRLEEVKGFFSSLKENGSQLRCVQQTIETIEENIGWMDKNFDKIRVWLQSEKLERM
FGF22 binding-2: binders of human FGF22 protein, dose response, FGF22 synaptogenesis inhibitor project, biophysical, thermal shift, cherry-pick retest. shares compounds with FGF22 binding-1. recombinant FGF22 thermal shift, SYPRO orange fluorescence. thermal shift activity, °C (ΔTm) at 38 µM. hit rate 2% among 1,000. AID 720646, 2013;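 active = fitted rise in melting shift crosses a set limit at or below the top valid dose tested; inconclusive = flat fit at mid-level activity, or a poor quality fit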
TSA no protein: compound-only thermal shift signal without protein, dose response, artefact control for FGF22 binder project, biochemical, cherry-picked samples, RT-PCR instrument. shares compounds with FGF22 binding-1. compound-only SYPRO orange thermal shift counter-screen, no protein. AC50, µM (doses to about 38 µM). hit rate 2% among 1,000;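 active = rising signal whose fitted curve reaches the 0.54 level within the top valid dose, showing a melting point, actives reach about 13 µM in these data; inactive = the rest, including activity in the opposite direction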; note: value is where the raw curve crosses a fixed level and not half-maximal
AlphaScreen intf: AlphaScreen signal interference counter-screen, dose response, artefact control, biochemical, cherry-picked samples, luminescence | AC50, µM (highest dose often 12 µM), for the others: at the top dose activity change, negative = inhibition | hit rate 45% among 530 | shares compounds with AF4-AF9 inh; cut-off not given, nearly all actives have AC50 up to about 14 µM
RAD52 DNA ctr: DNA-binding compounds via dye displacement, dose response, artefact control for RAD52 inhibitor project, biochemical, fluorescence polarization, cherry-pick. shares compounds with RAD52 inh. Salmon sperm DNA/acridine orange FP displacement. AC50, µM. hit rate 8% among 1,000;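 active = fitted half-maximal concentration for signal loss at or below twice the highest dose tested, in every separate run, actives reach about 64 µM in these data; inconclusive = runs disagree, or flat partial signal loss, or poor fit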
Numbers without * were called inactive; i = inactive; u = inconclusive; x = no result given. Sampled rows, rich in hits. Any-hit rate of the full collection: about 4%.

SMILES | DENV2 CPE rescue | FGF22 binding-1 | RAD52 inh | AF4-AF9 inh | ERAP1 HTS inh | AlphaScreen intf | others
C[n+]1c(-c2ccccc2)c2cc(N)ccc2c2ccc(N)cc21 | -5.0 | -0.7 | 21.2 | 55.3* | 8.8 | 8.5µM*
COc1ccc(OC(=O)N(C)C[C@H]2OCc3ccccc3-c3c(n(C)c4ccccc34)C(=O)N([C@H](C)CO)C[C@H]2C)cc1 | 6.9 | x | 8.0 | 6.1 | 0.4 | x
O=C(Cc1cccnc1)N1CCCCN2[C@@H](CO)[C@H](c3ccc(/C=C/c4ccccc4)cc3)[C@@H]2C1 | -2.7 | -0.2 | -21.6 | 9.7 | -3.8 | x
CCN1CCN(c2ccc(NC(C)=O)cc2Cl)CC1 | -6.2 | 0.0 | -10.0 | -1.7 | -0.5 | x
COc1ccc(-c2ccc([C@@H]3[C@H]4CN(C(=O)Cc5ccncc5)CCCCN4[C@H]3CO)cc2)cc1 | 7.5 | -0.6 | 1.7 | -4.7 | -0.2 | x
O=C(O)[C@H]1[C@H](CO)[C@H]2Cn3c(ccc(-c4ccncc4)c3=O)[C@@H]1N2S(=O)(=O)c1ccccc1F | -1.0 | -0.1 | 1.6 | -5.6 | -1.5 | x
COc1cc2c3cc1Oc1cc(ccc1O)C[C@@H]1c4c(cc(OC)c(O)c4Oc4ccc(cc4)C[C@H]3N(C)CC2)CCN1C | -5.8 | -0.2 | 51.8* | u | 1.2 | x | RAD52 DNA ctr=i
Cc1ccc(-c2cc(-c3ccccc3)cc(-c3ccccc3)[n+]2-c2ccccc2)cc1 | 11.3 | 0.3 | 9.3 | 9.2 | x | x
C#CCOc1ccc2c(c1)c(C(C)=O)c(C)n2Cc1ccccc1 | -0.6 | 0.1 | -14.7 | 1.5 | 4.6 | x
CCCNC(=O)N1[C@@H]2c3ccc(-c4ccccc4OC)c(=O)n3C[C@H]1[C@H](CO)[C@H]2C(=O)O | 2.4 | 0.2 | -0.7 | -1.7 | -1.4 | x
NCC(O)c1cc(O)c(O)cc1F (stereo not given) | -2.0 | -0.4 | 91.9* | 53.3* | 0.7 | -19.0% | RAD52 DNA ctr=i
CCN1CCN(c2ccc(N)cc2)CC1 | 13.3 | -0.4 | 89.8* | 81.5* | -3.3 | 4.52µM* | RAD52 DNA ctr=53.2µM*
O=C1CN=C(c2ccc(Br)cc2)c2c(sc3c2CCCC3)N1CCN1CCCCC1 | 5.0 | 0.7 | -2.4 | 32.3* | -2.2 | -37.2%
CCCNC(=O)N1[C@@H]2Cn3c(ccc(-c4ccccc4OC)c3=O)[C@H]1[C@@H](C(=O)O)[C@@H]2CO | -4.1 | 0.1 | -5.1 | -1.3 | -1.5 | x
Cc1ccc(-c2cc(-c3ccc(C)cc3)[n+](-c3ccc(C(=O)[O-])cc3)c(-c3ccc(C)cc3)c2)cc1 | -0.2 | 0.5 | 31.9 | 26.4* | x | -26.9%
COc1ccc2c(c1)c(CCN)c(C)n2Cc1ccccc1 | 13.2 | 0.0 | 14.2 | 33.0* | -1.9 | -30.1%
O=C(O)[C@@H]1[C@@H](CO)[C@@H]2Cn3c(ccc(-c4ccncc4)c3=O)[C@H]1N2C(=O)C1CCCCC1 | 0.3 | -0.4 | -58.7 | 7.6 | 1.3 | x
COc1ccc(C#Cc2ccc3c(c2)O[C@H](CN(C)S(=O)(=O)c2ccccc2F)[C@@H](C)CN([C@@H](C)CO)S3(=O)=O)cc1 | 7.1 | 2.1* | -59.5 | -3.3 | -3.1 | x | FGF22 binding-2=0.016;TSA no protein=2.41µM*
CC(C)Nc1ccc(Nc2ccccc2)cc1 | 3.1 | -1.2 | 11.1 | u | 1.9 | -28.8%
CCN1CCN(c2ccc(N)cc2C)CC1 | 0.6 | 0.6 | 99.9* | 42.6* | 4.6 | 11.8µM* | RAD52 DNA ctr=46.7µM*

High-throughput results (PubChem)
